From PubChem BioAssay (NCI)
The panel holds about 79,000 compounds, 15% with a hit somewhere; the sample as a whole holds those more often. Unmarked numbers belong to inactive results. Calls of active or inactive are those of the source. No stated cut-off is given here; in the data, active means growth inhibition above about 70%; inactive means the rest.

Experiment: NCI Yeast Anticancer Drug Screen. Data for the rad52 strain (AID 147);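 further: 0% = growth of vehicle-treated control cultures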
Settings: S. cerevisiae rad52 mutant growth inhibition; at 3.7 µM; active compounds read high
Method in brief: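 Measured: yeast growth inhibition. System: strain with a defined DNA damage repair alteration. Reference: vehicle-treated control cultures.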
CC(=O)SCCC[Si](C)(C)CCCSC(C)=O gave a growth inhibition of 2%.
O=C(O)C1CCCCC1c1c2ccc(=O)c(O)c-2oc2c(O)c(O)ccc12 (configuration not stated) gave a growth inhibition of -26%.
Cc1ccc(NN(NC(=O)OC(C)C)C(=O)OC(C)C)cc1 gave a growth inhibition of -2%.
With O=C1c2ccccc2C(=O)c2cc(CBr)ccc21 the growth inhibition was 16%.
In the case of Cc1c(C(Cc2ccccc2N(C)C(=O)/C=C\C(=O)O)c2c[nH]c3ccccc23)c2ccccc2n1C (configuration not stated), the growth inhibition is reported as 0%.
Work on CC(C)/C(Cl)=N\OC(=O)Nc1ccc(F)cc1 yielded a growth inhibition of 6%.
O=C1OC(=O)C2CCCC3CCCC1C32 (configuration not stated) showed a growth inhibition of 67%.
In the case of CCOC(=O)C(NC(=O)c1ccccc1)(N1CCN(c2cc3c(cc2F)c(=O)c(C(=O)O)cn3C2CC2)CC1)C(F)(F)F (configuration not stated), the growth inhibition is reported as 2%.
COc1ccc(NC(=S)N/N=C(\c2ccccc2)c2ccccn2)cc1 gave a growth inhibition of -3%.
With C=CCC1=C(C)C(OC(=O)/C=C/c2ccccc2)CC1=O (configuration not stated) the growth inhibition was 0%.
In the case of NNc1c(F)c(F)cc(F)c1F, the growth inhibition is reported as -19%.
Compound COP(=O)(OC)/C(=C\C1=CN(C(c2ccccc2)(c2ccccc2)c2ccccc2)CN1)NC=O has a growth inhibition of -15%.
For COC(=O)c1cc(-c2ccc(C)cc2)[nH]c(=O)c1C#N, the growth inhibition was 0%.

Same assay, conditions: S. cerevisiae rad52 mutant growth inhibition; at 11.0 µM; active compounds read high
CCOP(=O)(OCC)C(Cc1ccccc1)N=C(c1ccccc1)c1ccccc1 (configuration not stated) showed a growth inhibition of 4%.
Compound CCc1ncnc2cc(OCC3CO3)c(OC)cc12 (configuration not stated) has a growth inhibition of 66%.
CCOC(=O)[C@H]1Nc2ccccc2C2c3ccccc3CC21 (some centres not stated) showed a growth inhibition of -10%.
Work on O=CNc1ccc2c(c1)C(=O)c1ccccc1-2 yielded a growth inhibition of 40%.
Work on CCOc1ccc2c(c1)c(CC(=O)O)cn2C yielded a growth inhibition of 20%.
Work on OC1CSCCCSCCSCCCSC1 yielded a growth inhibition of -49%.
Work on N#Cc1c(N)[nH]c2ccc(Sc3ccccc3)cc12 yielded a growth inhibition of 14%.
For Cc1ccc(-c2ccc(Nc3c4ccccc4nc4ccccc34)cc2)cn1, the growth inhibition was 90% (active).
Compound c1ccc2c(c1)NC(NC1Nc3ccccc3N1)N2 has a growth inhibition of 6%.
Work on OC(COc1cccc2ccccc12)CN1CCOCC1 (configuration not stated) yielded a growth inhibition of 44%.
For CCC/C(Cl)=N\OC(=O)Nc1ccc(Br)cc1, the growth inhibition was 94% (active).
COc1ccc(/C=C2\SC(=S)N(/C=C/c3nc4ccccc4[nH]c3=O)C2=O)cc1OC showed a growth inhibition of 26%.
Compound O=C(NNc1ccnc2cc(Cl)ccc12)/C(=C\c1ccccc1Cl)NC(=O)c1ccccc1 has a growth inhibition of 40%.
Work on CSC1=NNC(SC)=NN1 yielded a growth inhibition of 3%.
For Cc1c(C2=C(Br)C(=O)N(C)C2=O)c(=O)n(C)c(=O)n1C, the growth inhibition was 51%.
In the case of NCCNc1ccc(NCCN)c2c1C(=O)c1c(O)ccc(O)c1C2=O, the growth inhibition is reported as 88% (active).
In the case of Cn1c(=O)c(-c2ccccc2)c(N=[N+]=[N-])c2ccccc21, the growth inhibition is reported as 3%.
CCCCCCCCCCCCCCCCCCOCC(O)COP(=O)(O)OCC1OC(n2cc(F)c(=O)[nH]c2=O)CC1O (configuration not stated) gave a growth inhibition of 61%.
Work on CCS(=O)(=O)c1ccc(/C=C/C=N/NC(=S)NCC(C)C)cc1 yielded a growth inhibition of -1%.
For CCC(=O)Oc1c(Cl)cc(Cl)c2ccccc12, the growth inhibition was -1%.
In the case of COc1cc2c3c(cccc3c1)C(=O)N(CCN(C)C)C2=O, the growth inhibition is reported as 20%.
For CN(C)c1ccc(C(C#N)=C(C#N)C#N)cc1, the growth inhibition was 2%.
With O=C(CCCN1CCC2(CC1)CC(=O)N(N1CCCCCC1)C2=O)c1ccc(F)cc1 the growth inhibition was 46%.
For O=C1C2C(C(=O)N1c1ccc(OCc3ccccc3)cc1)C1c3ccccc3C2C2CCCCN21 (configuration not stated), the growth inhibition was 3%.
CCN(CC)CCC(=O)c1ccc(Oc2ccc(F)cc2)cc1 showed a growth inhibition of -40%.
In the case of O=Nc1c(NO)ccc2nn(-c3ccccc3)nc12, the growth inhibition is reported as 98% (active).
In the case of CC(=O)SCCC[Si](C)(C)CCCSC(C)=O, the growth inhibition is reported as 7%.
Work on O=C(O)C1CCCCC1c1c2ccc(=O)c(O)c-2oc2c(O)c(O)ccc12 (configuration not stated) yielded a growth inhibition of -20%.
Work on Cc1ccc(NN(NC(=O)OC(C)C)C(=O)OC(C)C)cc1 yielded a growth inhibition of 0%.
Work on O=C1c2ccccc2C(=O)c2cc(CBr)ccc21 yielded a growth inhibition of 21%.
Cc1c(C(Cc2ccccc2N(C)C(=O)/C=C\C(=O)O)c2c[nH]c3ccccc23)c2ccccc2n1C (configuration not stated) gave a growth inhibition of 0%.
In the case of CC(C)/C(Cl)=N\OC(=O)Nc1ccc(F)cc1, the growth inhibition is reported as 11%.
For O=C1OC(=O)C2CCCC3CCCC1C32 (configuration not stated), the growth inhibition was 85% (active).
CCOC(=O)C(NC(=O)c1ccccc1)(N1CCN(c2cc3c(cc2F)c(=O)c(C(=O)O)cn3C2CC2)CC1)C(F)(F)F (configuration not stated) showed a growth inhibition of 11%.
In the case of COc1ccc(NC(=S)N/N=C(\c2ccccc2)c2ccccn2)cc1, the growth inhibition is reported as -3%.
C=CCC1=C(C)C(OC(=O)/C=C/c2ccccc2)CC1=O (configuration not stated) gave a growth inhibition of 2%.
NNc1c(F)c(F)cc(F)c1F showed a growth inhibition of -21%.
For COP(=O)(OC)/C(=C\C1=CN(C(c2ccccc2)(c2ccccc2)c2ccccc2)CN1)NC=O, the growth inhibition was -11%.
Compound COC(=O)c1cc(-c2ccc(C)cc2)[nH]c(=O)c1C#N has a growth inhibition of 1%.
